These results are taken from PubChem BioAssay (NCI).

This is part of a sample that, as a whole, favours compounds with a hit. Of some 83,000 tested, about 20% had one in any assay.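 Treatment: one concentration, 48 hours, 96-well format. Scoring: percent growth, with anything below 10 considered active.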 A number with no mark means an inactive call. The source made the active and inactive calls.

Experiment in all cases: NCI-60 one-dose screen, 48 h (100 = growth as untreated, 0 = no growth, -100 = all killed)
Assay [1] concerns HCT-15 colon. The following applies: 10 µM unless noted.
Assay [2] has as its system HT29 colon. The following applies: 10 µM unless noted.
Assay [3] deals with SNB-75 CNS. The following applies: 10 µM unless noted.
Assay [4] deals with SNB-19 CNS. To be noted: 10 µM unless noted.
Assay [5] has as its system U251 CNS. The following applies: 10 µM unless noted.
For assay [6], the system named is SK-MEL-5 melanoma. The following applies: 10 µM unless noted.
For assay [7], the system named is UACC-62 melanoma. The following applies: 10 µM unless noted.
Assay [8] deals with LOX IMVI melanoma. The following applies: 10 µM unless noted.
The subject of assay [9] is SK-MEL-28 melanoma. The following applies: 10 µM unless noted.
The subject of assay [10] is SK-MEL-2 melanoma. The following applies: 10 µM unless noted.
Assay [11] relates to EKVX NSCLC. The following applies: 10 µM unless noted.
The subject of assay [12] is SN12C renal. To be noted: 10 µM unless noted.
Assay [13] concerns UO-31 renal. To be noted: 10 µM unless noted.
The subject of assay [14] is TK-10 renal. The following applies: 10 µM unless noted.
Assay [15] has as its system CAKI-1 renal. To be noted: 10 µM.
Assay [16] concerns A498 renal. The following applies: 10 µM unless noted.
In assay [17] the test system is CCRF-CEM leukemia. To be noted: 10 µM unless noted.
The test system of assay [18] is MOLT-4 leukemia. To be noted: 10 µM unless noted.
For assay [19], the system named is PC-3 prostate. The following applies: 10 µM unless noted.
The subject of assay [20] is ACHN renal. The following applies: 10 µM unless noted.

On to `NC(=O)c1c(NC(=O)c2cccc(C(F)(F)F)c2F)sc2c1CCC(=O)C2`, for which the growth in [1] was 7.63% (active); in [2], 8.55% (active); in assay [3] it was 40.2%; in assay [4], 18%; in assay [5], 15.9%; in assay [6] it was -3.83% (active). Also, the growth in [7] was 11.1%; in assay [8], 19.2%; in assay [9], 33.9%; in [10], 102%; in [11], 40.8%; in assay [12], 27.2%. For the same compound, the growth in assay [13] was -7.62% (active); in assay [14], 29.8%; in assay [15] it was -8.99% (active); in assay [16] it was 70.9%; in [17], 11.7%; in [18], 13.5%.

With `CC1OC(O[C@@H]2C(O)C(CO)OC(O[C@H]3COC(O[C@H]4CC[C@]5(C)[C@H]6CC[C@]78OC[C@@]9(CC[C@](C)(C=O)C[C@H]97)[C@H](O)C[C@@]8(C)[C@]6(C)CC[C@H]5C4(C)C)[C@@H](OC4OC(CO)[C@@H](O)[C@@H](O)[C@@H]4O)[C@@H]3O)[C@H]2OC2OC[C@@H](O)[C@@H](O)[C@@H]2O)[C@@H](O)[C@@H](O)[C@H]1O` (some centres undefined), the growth in assay [1] is 83.7%; in assay [2] it was 6.44% (active); in assay [3], -65.2% (active); in assay [4] it was -49.2% (active); in assay [5], -87.5% (active); in assay [19], -80.5% (active). The growth is -5.38% (active) in assay [8]; -35.2% (active) in [10]; 22.2% in assay [11]; -93.6% (active) in assay [13]; 29.5% in assay [14]; -82.2% (active) in assay [20]. For the same compound, the growth in assay [15] was -80.7% (active); in assay [16] it was -89.3% (active); in assay [17], 4.93% (active); in assay [18], -36% (active).

Consider `C=C(C)C(=O)O[C@H]1C[C@@]2(C)OC(=CC2=O)/C(C)=C\[C@H]2OC(=O)C(=C)[C@H]12`, for which the growth in assay [1] was 1.22% (active); in assay [2] it was 1.99% (active); in assay [3], 33.3%; in assay [4], 49.1%; in assay [5] it was 6.75% (active); in [19], -2.26% (active). For the same compound, the growth was -58.6% (active) in [8]; -28% (active) in assay [10]; 21.1% in assay [11]; -88.9% (active) in [13]; -76.3% (active) in [14]; -11.7% (active) in assay [20]. Besides, the values for the growth in assay [15], in [16] and in assay [18] were 5.49% (active), 21% and -4.17% (active), respectively.

Regarding `ClC(Cl)c1nc(-c2cccs2)n2nc(-c3ccccc3)cc2n1`, the growth in [1] was 0.506% (active); in [2] it was -3.99% (active); in assay [3], 48%; in [4], -5.22% (active); in assay [5] it was -9.39% (active); in assay [6] it was 89.8%. The growth is 23.6% in [7]; 83.5% in assay [8]; -45.9% (active) in [9]; 77.6% in assay [10]; -26.8% (active) in assay [11]; 50.6% in [12]. Also, the growth in [13] is -53.7% (active); in assay [14] it was -10.8% (active); in assay [20], -23.5% (active); in [15], -15% (active); in assay [16] it was -78.5% (active); in assay [17], 67.9%. In assay [18], the growth is 44%.

`O=c1[nH]c2cc(Cl)ccc2n1C1CCN(c2ccc3nnc(Cl)n3n2)CC1`: the growth was 96.5% in assay [1]; 93.2% in [2]; 73.1% in assay [3]; 92.6% in assay [4]; 99.2% in [5]; 91.6% in assay [6]. The growth was 75.8% in assay [7]; 99.1% in assay [8]; 91.1% in [9]; 93.1% in [10]; 95.3% in assay [12]; -30.9% (active) in [13]. In addition, the growth is 92.9% in [14]; 88.2% in assay [20]; 78.6% in assay [15]; 61.5% in assay [16]; 89% in assay [17]; 101% in assay [18].

With `CCC(CC)N1C(=O)/C(=c2\sc3n(c2=O)C2C(NN=3)N(CC)C(=O)N2CC)c2ccccc21` (centres undefined), the growth in assay [1] is 10.4%; in assay [2], 5.44% (active); in [3], -4.75% (active); in [4], 26.4%; in [5], 27.1%; in assay [6], -20.1% (active). Also, the growth in [7] is 15.2%; in assay [8] it was 17.9%; in assay [9], 58.6%; in assay [10], 59.4%; in [11], 48.1%; in [12], 18.2%. Also, the growth in assay [13] was 39.8%; in assay [14], 86.5%; in [20] it was 32%; in assay [15] it was 39.9%; in assay [16], -17% (active); in assay [17], 15.8%. For the same compound, the growth in assay [18] was 10%.

On to `CN(C)c1ccc(/C=N/Nc2nc(N/N=C/c3ccc(N(C)C)cc3)nc(N3CCOCC3)n2)cc1`, for which the growth in assay [1] was 22.4%; in assay [2], 102%; in assay [3], 87.4%; in [4], 91.3%; in [5], 44.3%; in assay [6], 100%. For the same compound, the growth was 97.8% in assay [7]; 87.7% in [8]; 106% in [9]; 98.6% in assay [10]; 95.4% in assay [11]; 89.2% in assay [12]. Also, the growth in assay [13] is 90.7%; in [14], 110%; in [20], 104%; in assay [15], 96%; in assay [17], 13.3%; in [18] it was 96.7%.

As for `CC1OC(O[C@@H]2[C@H](O)C(CO)OC(O[C@H]3COC(O[C@H]4CC[C@]5(C)[C@H]6CC[C@]78OC[C@@]9(CC[C@](C)(C=O)C[C@H]97)C(=O)C[C@@]8(C)[C@]6(C)CC[C@H]5C4(C)C)[C@@H](O)[C@@H]3O)[C@H]2OC2OC[C@@H](O)[C@@H](O)[C@@H]2O)[C@@H](O)[C@@H](O)[C@H]1O` (some centres undefined), the growth in [1] was 95.8%; in assay [2] it was 97.1%; in assay [3], 81.4%; in [4] it was 90.2%; in assay [5], 95.8%; in [19], 81.4%. In addition, the growth is 88.1% in assay [8]; 99.4% in assay [10]; 89.2% in [11]; 75.2% in [13]; 102% in [14]; 97.1% in [20]. In addition, the growth is 84.8% in assay [15], 132% in assay [16], 80.5% in [17] and 63.6% in assay [18].
